DT40 TDP1 no CPT: qHTS for Inhibitors of human tyrosyl-DNA phosphodiesterase 1 (TDP1): qHTS in cells in absence of CPT. DT40 Tdp1-/- hTDP1 cells, no CPT, ATP luminescence, 48 h. Potency, µM (doses to about 46.2 µM), inactives show top-dose activity change, negative = growth inhibition, actives largely listed as inhibitors. hit rate 15% among 420,000; note: potency is the fitted concentration of half-maximal effect; nearly all actives have a fitted effect of over 55% in size
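Readout: luminescence from CellTiter-Glo after 30 min in the dark at RT. Cells: DT40 Tdp1-/- with stable hTDP1, 400/well. Exposure: compounds alone, ≥48 hr, 37 °C.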
LDHA block: LDHA (human) enzyme inhibition; activity change, % (values are at about 110 or 230 µM); P00338; AID 1347041; hit rate 0.15% among 480,000; purified LDHA, NADH/diaphorase-resazurin fluorescence; hits give low values; in the data active = activity change below about -30%; inconclusive = mostly about -25% to -30%;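 note: plate controls were DMSO wells for no effect and wells without enzyme for full effect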
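Enzyme activity of human lactate dehydrogenase 5 (2 nM; 0.06 mM NADH, 0.2 mM pyruvate, 5 min, RT) is measured via a resazurin/diaphorase fluorescence readout of residual NADH.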
TDP1 cell CPT: growth inhibition of DT40 Tdp1-/-;hTDP1 cells with camptothecin (screen for TDP1 inhibitors). Potency, µM (titrated, usually from 46.2 µM), for the others: at the top dose activity change, negative = growth inhibition, actives largely listed as inhibitors. hit rate 12% among 420,000. chicken DT40 Tdp1-/-;hTDP1 cells + 20 nM CPT, ATP luminescence, 48 h; note: potency is the fitted concentration of half-maximal effect; nearly all actives have a fitted effect of over 55% in size
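Chicken DT40 Tdp1-/- cells complemented with human TDP1, 400 cells/well, exposed to compounds plus 20 nM camptothecin for at least 48 h at 37 C; viability read as ATP content by CellTiter-Glo luminescence.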
IL-1B inflam inh: blocks inflammasome-driven IL-1 beta release; activity change, % at 57.5 µM; THP-1 LPS/ATP IL-1B secretion, AlphaLISA, 16 h; hits give low values; hit rate 4.7% among 360,000; in the data active = activity change below about -50%; inconclusive = mostly about -30% to -49%
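THP-1 cells pretreated 1 hr with compounds (up to 57.5 uM final), then stimulated with LPS (250 ng/mL final) plus ATP (1.25 mM final); secreted IL-1B measured by AlphaLISA after 16 hr, decreased signal indicating inhibition.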
RORg inh: ROR gamma (mouse) transcription inhibition; P51450; Drosophila S2 Gal4-RORgamma UAS-luciferase reporter, 20 h; Potency, µM (top dose mostly 53.6 µM), for the others: top-dose activity change, negative = inhibition, actives largely listed as inhibitors; hit rate 5.4% among 310,000; AID 2551; note: potency is the fitted concentration of half-maximal effect; nearly all actives have a fitted effect of over 60% in size
Target sequence (P51450 whole entry, looked up, the tested form may be a part): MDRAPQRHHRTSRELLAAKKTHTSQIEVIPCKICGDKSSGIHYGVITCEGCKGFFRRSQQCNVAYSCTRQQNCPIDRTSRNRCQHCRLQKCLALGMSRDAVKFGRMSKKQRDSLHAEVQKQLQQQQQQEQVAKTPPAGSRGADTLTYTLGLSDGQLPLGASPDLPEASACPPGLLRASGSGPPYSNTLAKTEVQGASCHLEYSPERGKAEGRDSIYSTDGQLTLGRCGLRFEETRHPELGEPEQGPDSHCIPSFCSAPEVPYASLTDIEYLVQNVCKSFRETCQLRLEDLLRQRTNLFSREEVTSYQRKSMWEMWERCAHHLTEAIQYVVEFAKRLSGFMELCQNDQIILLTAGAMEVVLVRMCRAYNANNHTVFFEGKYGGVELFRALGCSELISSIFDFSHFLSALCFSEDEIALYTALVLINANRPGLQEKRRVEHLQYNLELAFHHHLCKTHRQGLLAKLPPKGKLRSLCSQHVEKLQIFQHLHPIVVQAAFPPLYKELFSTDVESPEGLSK
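In this cell-based reporter format, copper sulfate (700 uM final) drives Gal4–ROR gamma fusion expression from a metallothionein promoter in Drosophila Schneider cells; compounds preincubated 1 hr, reporter read after 20 hr at ambient temperature.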
Gal4-VP16 FLuc: Gal4-VP16 reporter inhibition counter-screen; Drosophila S2 Gal4-VP16 UAS-luciferase, luminescence, 20 h; hit rate 3.5% among 310,000; Potency, µM (titrated, usually from 53.6 µM), for inactives: at the highest dose activity, negative = inhibition, hits mostly inhibitors;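 note: Gal4-VP16 expression switched on by copper sulfate through the metallothionein promoter; potency is the fitted concentration of half-maximal effect; nearly all actives have a fitted effect of over 50% in size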
* hit, by the source's call; [ ] = dose if it differs, or a comment. Rows were chosen to be rich in hits. Some 18% of all compounds tested hit in one or more screens of this group. Unless noted, calls come from the whole dose curve; as a rule, active = well fitted curve in the direction sought with a large enough effect; inconclusive = small, poorly fitted or top-dose-only effect, or another doubt; inactive = no such curve, though single readings can be large; an effect the other way counts as inactive or inconclusive. Unless noted, % is set by controls: 0 for no effect and ±100 for the full control effect.

What do the screens show for `CCOc1ccc(NC(=O)c2cc(Cl)nc3ccccc23)cc1`?
DT40 TDP1 no CPT: 15µM*; LDHA block: -11; TDP1 cell CPT: inconclusive; IL-1B inflam inh: 32; RORg inh: 1%; Gal4-VP16 FLuc: -2%

How did CCOc1ccc(/C=C/c2c([N+](=O)[O-])c(=O)n(C)c(=O)n2C)cc1 do in these assays?
DT40 TDP1 no CPT: inconclusive; LDHA block: 3; TDP1 cell CPT: 13%; IL-1B inflam inh: -93*; RORg inh: -20%; Gal4-VP16 FLuc: -10%

What do the screens show for `CC1CCC(N2CCC(=O)CC2)CC1` (stereo unspecified)?
LDHA block: -4

What do the screens show for `CC(=O)N1CCN(C(=O)COC(=O)/C=C/c2ccccc2[N+](=O)[O-])CC1`?
DT40 TDP1 no CPT: 3%; LDHA block: -4; TDP1 cell CPT: -20%; IL-1B inflam inh: 9

How did Cc1nc2ccc(Cl)cc2nc(C)/c1=N\O do in these assays?
DT40 TDP1 no CPT: inconclusive; LDHA block: 28; TDP1 cell CPT: inconclusive; IL-1B inflam inh: 5; RORg inh: inconclusive; Gal4-VP16 FLuc: 8%

What do the screens show for `CC(C)(C)c1ccccc1NC(=O)c1ccc(N2CCCCS2(=O)=O)cc1Cl`?
LDHA block: -11

How did Cn1cnc(S(=O)(=O)N2CCC(C(=O)Nc3ccc(Cl)c(C(F)(F)F)c3)CC2)c1 do in these assays?
DT40 TDP1 no CPT: 13µM*; LDHA block: 4; TDP1 cell CPT: 16µM*

How did Cc1cccc(Cn2c(SCc3ccc(C(=O)N4CCCCCC4)cc3)nc3ccncc32)c1 do in these assays?
DT40 TDP1 no CPT: inconclusive; LDHA block: 5; TDP1 cell CPT: -122%

What do the screens show for `Fc1cccc(CN(Cc2ccco2)C2CCCC2)c1`?
LDHA block: 0

How did CCCN1CCN(c2cc3c(cc2F)c(=O)c(S(=O)(=O)c2ccc(Cl)cc2)cn3C)CC1 do in these assays?
DT40 TDP1 no CPT: 23µM*; LDHA block: 1; TDP1 cell CPT: inconclusive

Results for O=C(Nc1oc2ccccc2c(=O)c1-c1ccc2c(c1)OCO2)c1ccccc1 ?
LDHA block: -36*

Results for COC(=O)CCN(C(=O)c1ccc(N2CCCCC2)c([N+](=O)[O-])c1)c1ccccn1 ?
DT40 TDP1 no CPT: inconclusive; LDHA block: -2; TDP1 cell CPT: 4%; IL-1B inflam inh: 7; RORg inh: 11%; Gal4-VP16 FLuc: -7%[10 µM]

What do the screens show for `Cc1nn(Cc2c(F)c(F)c(F)c(F)c2F)c(C)c1NC(=O)c1ccc(COc2ccccc2Cl)cc1`?
DT40 TDP1 no CPT: 1.5µM*; LDHA block: -3; TDP1 cell CPT: inconclusive; IL-1B inflam inh: 6; RORg inh: 36%; Gal4-VP16 FLuc: -12%

Results for COc1ccnc(CN(C)C(=O)C2CCC(=O)N(Cc3cccc(C(F)(F)F)c3)C2)c1 (stereo unspecified) ?
DT40 TDP1 no CPT: 16%; LDHA block: 2; TDP1 cell CPT: -17%; IL-1B inflam inh: 37; RORg inh: -2%; Gal4-VP16 FLuc: 12%

What do the screens show for `Cn1cncc1C#Cc1c(C=O)n(C)c2ccccc12`?
DT40 TDP1 no CPT: -13%; LDHA block: -7; TDP1 cell CPT: inconclusive; IL-1B inflam inh: 30

How did Cc1cc(C)n(-c2nc(NCCCN(C)C)c3c4c(sc3n2)COC(C)(C)C4)n1 do in these assays?
DT40 TDP1 no CPT: inconclusive; LDHA block: -4; TDP1 cell CPT: 0%; IL-1B inflam inh: -62*; RORg inh: inconclusive; Gal4-VP16 FLuc: 1%

How did O=C(NC1CC1)c1cc2sccc2n1Cc1ccccc1Cl do in these assays?
LDHA block: 1

What do the screens show for `Cc1ccc(C(=O)O)cc1I`?
LDHA block: 1

What do the screens show for `O=C(NCc1ccco1)c1cc2cc(Br)ccc2[nH]1`?
LDHA block: -1

Screens: PubChem BioAssay, National Center for Advancing Translational Sciences (NCATS)
